Results reported in ChEMBL document CHEMBL1961873, “Compounds: GSK PKIS; Assays: Nanosyn kinase panel” (2012).

What was measured:
[1] = biological target: T1, Serine/threonine-protein kinase Nek9 (Homo sapiens) (UniProt Q8TD19); conditions: at 1 µM;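 further: each value is a mean percent inhibition of NEK9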
T1 sequence (whole entry): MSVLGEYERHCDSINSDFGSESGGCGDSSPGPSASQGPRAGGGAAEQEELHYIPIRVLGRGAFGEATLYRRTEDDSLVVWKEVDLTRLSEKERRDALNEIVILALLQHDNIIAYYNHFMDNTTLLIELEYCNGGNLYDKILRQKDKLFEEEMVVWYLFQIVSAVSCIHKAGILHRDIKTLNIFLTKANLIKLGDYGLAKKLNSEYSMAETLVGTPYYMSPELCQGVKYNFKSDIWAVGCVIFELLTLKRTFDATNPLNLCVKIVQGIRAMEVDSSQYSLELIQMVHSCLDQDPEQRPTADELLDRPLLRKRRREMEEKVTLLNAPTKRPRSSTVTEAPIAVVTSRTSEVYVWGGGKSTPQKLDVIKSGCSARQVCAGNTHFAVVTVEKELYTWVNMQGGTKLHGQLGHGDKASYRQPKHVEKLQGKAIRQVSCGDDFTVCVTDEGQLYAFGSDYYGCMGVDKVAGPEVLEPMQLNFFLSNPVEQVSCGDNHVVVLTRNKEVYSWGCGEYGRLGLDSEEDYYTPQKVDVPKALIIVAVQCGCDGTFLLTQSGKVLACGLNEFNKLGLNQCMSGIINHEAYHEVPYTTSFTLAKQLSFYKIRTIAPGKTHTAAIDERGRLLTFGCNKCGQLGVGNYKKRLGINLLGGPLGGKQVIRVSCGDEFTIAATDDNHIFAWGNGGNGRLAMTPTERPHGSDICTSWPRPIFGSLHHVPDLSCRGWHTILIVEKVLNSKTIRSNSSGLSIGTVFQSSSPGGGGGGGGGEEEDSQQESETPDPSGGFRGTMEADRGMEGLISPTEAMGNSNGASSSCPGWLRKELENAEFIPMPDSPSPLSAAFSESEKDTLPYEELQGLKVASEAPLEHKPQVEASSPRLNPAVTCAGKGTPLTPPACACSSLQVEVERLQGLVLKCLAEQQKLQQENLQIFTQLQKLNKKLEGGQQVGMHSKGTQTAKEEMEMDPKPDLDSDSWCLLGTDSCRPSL

[2] = biological target: Serine/threonine-protein kinase PLK1 (Homo sapiens) (UniProt P53350); conditions: at 0.1 µM
Serine/threonine-protein kinase PLK1 (Homo sapiens), sequence (P53350 whole entry): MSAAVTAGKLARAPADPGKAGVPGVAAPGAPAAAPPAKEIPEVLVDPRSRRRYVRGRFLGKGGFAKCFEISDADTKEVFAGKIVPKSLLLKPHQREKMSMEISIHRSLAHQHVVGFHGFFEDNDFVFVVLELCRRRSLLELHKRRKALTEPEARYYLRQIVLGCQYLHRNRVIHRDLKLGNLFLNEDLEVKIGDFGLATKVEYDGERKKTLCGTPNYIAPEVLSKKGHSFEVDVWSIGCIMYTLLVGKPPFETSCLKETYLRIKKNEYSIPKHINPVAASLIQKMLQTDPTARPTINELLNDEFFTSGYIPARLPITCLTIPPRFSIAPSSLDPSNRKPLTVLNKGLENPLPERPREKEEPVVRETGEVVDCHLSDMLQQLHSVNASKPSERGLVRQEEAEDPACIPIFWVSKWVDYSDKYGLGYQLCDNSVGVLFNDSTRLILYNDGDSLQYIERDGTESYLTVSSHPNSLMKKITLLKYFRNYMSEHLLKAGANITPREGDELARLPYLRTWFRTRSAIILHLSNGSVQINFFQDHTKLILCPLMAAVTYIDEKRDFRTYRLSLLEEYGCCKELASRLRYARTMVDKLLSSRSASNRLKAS

[3] = biological target: Serine/threonine-protein kinase PLK1 (Homo sapiens) (UniProt P53350); conditions: at 1 µM
[4] = biological target: T2, Dual specificity protein kinase TTK (Homo sapiens) (UniProt P33981); conditions: at 0.1 µM
T2 sequence (whole entry): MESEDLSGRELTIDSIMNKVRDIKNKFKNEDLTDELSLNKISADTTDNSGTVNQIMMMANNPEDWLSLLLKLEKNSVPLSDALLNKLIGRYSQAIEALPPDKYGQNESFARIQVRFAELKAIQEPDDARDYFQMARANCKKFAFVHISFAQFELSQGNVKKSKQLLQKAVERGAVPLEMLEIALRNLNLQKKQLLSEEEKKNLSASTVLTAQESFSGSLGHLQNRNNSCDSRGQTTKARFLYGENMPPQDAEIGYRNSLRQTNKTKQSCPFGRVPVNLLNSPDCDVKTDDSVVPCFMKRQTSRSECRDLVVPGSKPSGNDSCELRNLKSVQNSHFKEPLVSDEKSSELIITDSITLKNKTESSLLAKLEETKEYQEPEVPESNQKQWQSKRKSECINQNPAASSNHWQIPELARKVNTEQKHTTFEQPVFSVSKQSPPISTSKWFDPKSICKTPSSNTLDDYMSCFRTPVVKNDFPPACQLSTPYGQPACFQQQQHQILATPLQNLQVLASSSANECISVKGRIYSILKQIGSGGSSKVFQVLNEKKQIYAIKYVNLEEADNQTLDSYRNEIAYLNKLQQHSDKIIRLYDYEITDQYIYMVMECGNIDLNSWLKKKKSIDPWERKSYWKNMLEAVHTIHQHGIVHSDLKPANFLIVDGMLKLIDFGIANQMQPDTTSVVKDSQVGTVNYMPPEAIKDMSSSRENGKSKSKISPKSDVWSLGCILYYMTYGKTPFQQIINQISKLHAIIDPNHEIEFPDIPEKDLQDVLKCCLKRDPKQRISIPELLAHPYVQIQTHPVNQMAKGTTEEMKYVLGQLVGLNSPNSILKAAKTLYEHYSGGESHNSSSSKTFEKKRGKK

[5] = test system: T3, Receptor-type tyrosine-protein kinase FLT3 (Homo sapiens), P36888 [D835Y]; conditions: at 1 µM
T3 sequence (whole entry): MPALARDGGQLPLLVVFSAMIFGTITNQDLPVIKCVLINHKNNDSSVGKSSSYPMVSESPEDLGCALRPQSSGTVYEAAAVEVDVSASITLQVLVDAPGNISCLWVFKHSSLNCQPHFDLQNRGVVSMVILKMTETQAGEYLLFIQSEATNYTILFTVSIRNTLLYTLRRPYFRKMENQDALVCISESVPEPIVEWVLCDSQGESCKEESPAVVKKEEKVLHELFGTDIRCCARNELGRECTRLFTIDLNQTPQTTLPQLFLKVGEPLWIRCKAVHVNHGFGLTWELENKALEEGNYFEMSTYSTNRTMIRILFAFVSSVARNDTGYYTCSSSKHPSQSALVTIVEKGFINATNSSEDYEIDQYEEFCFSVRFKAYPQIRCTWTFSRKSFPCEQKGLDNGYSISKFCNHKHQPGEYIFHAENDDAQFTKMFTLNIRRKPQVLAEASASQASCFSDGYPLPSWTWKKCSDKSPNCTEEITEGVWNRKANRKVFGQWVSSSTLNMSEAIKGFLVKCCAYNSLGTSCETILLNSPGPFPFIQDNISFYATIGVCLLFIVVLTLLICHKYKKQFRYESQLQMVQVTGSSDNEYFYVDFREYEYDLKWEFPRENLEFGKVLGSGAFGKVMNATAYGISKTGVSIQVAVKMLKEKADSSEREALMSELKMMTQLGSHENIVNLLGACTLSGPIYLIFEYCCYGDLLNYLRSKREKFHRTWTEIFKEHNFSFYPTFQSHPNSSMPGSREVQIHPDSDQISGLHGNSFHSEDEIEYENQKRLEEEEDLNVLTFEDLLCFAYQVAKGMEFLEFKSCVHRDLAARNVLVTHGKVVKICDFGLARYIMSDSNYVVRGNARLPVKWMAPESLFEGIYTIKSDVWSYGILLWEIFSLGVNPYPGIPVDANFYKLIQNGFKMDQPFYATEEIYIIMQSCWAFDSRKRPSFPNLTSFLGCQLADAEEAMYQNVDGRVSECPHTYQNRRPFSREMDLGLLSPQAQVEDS

[6] = biological target: Vascular endothelial growth factor receptor 3 (Homo sapiens) (UniProt P35916); conditions: at 0.1 µM
Vascular endothelial growth factor receptor 3 (Homo sapiens), sequence (P35916 whole entry): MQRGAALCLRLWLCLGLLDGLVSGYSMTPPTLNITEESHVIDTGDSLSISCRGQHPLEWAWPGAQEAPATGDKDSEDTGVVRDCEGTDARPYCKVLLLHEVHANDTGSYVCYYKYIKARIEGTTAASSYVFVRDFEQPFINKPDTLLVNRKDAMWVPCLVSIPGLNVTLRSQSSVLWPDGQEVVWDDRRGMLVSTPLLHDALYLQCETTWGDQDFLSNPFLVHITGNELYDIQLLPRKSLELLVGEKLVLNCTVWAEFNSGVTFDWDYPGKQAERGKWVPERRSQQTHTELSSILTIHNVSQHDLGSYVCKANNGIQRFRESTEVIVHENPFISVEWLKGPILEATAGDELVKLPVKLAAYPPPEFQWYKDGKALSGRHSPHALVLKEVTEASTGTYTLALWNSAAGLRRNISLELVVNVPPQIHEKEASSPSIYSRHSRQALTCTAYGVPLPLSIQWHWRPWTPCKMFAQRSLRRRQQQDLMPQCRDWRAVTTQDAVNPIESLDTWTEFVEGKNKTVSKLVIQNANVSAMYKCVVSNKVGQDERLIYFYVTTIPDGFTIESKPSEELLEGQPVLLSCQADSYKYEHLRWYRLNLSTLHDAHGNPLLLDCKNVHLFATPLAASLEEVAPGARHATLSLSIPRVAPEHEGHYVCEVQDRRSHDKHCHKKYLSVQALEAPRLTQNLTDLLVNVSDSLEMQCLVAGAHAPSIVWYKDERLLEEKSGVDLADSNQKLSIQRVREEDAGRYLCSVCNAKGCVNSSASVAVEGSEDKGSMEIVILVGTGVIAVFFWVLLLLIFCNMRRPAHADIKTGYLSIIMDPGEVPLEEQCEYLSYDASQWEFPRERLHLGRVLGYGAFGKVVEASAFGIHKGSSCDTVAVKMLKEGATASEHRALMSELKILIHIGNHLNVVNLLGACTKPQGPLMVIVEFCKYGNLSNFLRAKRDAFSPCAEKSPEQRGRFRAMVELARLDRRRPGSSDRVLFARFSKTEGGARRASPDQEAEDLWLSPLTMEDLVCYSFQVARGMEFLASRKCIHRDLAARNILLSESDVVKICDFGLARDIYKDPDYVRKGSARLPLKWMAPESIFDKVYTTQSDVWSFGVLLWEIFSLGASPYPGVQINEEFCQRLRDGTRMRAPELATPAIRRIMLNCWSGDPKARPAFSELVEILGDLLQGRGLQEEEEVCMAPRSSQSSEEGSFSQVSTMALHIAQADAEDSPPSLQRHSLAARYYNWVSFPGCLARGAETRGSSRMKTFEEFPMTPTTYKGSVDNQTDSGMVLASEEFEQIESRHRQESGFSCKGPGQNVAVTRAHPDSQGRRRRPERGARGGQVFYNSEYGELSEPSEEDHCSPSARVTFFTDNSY

[7] = biological target: Vascular endothelial growth factor receptor 3 (Homo sapiens) (UniProt P35916); conditions: at 1 µM
[8] = biological target: Macrophage colony-stimulating factor 1 receptor (Homo sapiens) (UniProt P07333); conditions: at 0.1 µM
Macrophage colony-stimulating factor 1 receptor (Homo sapiens), sequence (P07333 whole entry): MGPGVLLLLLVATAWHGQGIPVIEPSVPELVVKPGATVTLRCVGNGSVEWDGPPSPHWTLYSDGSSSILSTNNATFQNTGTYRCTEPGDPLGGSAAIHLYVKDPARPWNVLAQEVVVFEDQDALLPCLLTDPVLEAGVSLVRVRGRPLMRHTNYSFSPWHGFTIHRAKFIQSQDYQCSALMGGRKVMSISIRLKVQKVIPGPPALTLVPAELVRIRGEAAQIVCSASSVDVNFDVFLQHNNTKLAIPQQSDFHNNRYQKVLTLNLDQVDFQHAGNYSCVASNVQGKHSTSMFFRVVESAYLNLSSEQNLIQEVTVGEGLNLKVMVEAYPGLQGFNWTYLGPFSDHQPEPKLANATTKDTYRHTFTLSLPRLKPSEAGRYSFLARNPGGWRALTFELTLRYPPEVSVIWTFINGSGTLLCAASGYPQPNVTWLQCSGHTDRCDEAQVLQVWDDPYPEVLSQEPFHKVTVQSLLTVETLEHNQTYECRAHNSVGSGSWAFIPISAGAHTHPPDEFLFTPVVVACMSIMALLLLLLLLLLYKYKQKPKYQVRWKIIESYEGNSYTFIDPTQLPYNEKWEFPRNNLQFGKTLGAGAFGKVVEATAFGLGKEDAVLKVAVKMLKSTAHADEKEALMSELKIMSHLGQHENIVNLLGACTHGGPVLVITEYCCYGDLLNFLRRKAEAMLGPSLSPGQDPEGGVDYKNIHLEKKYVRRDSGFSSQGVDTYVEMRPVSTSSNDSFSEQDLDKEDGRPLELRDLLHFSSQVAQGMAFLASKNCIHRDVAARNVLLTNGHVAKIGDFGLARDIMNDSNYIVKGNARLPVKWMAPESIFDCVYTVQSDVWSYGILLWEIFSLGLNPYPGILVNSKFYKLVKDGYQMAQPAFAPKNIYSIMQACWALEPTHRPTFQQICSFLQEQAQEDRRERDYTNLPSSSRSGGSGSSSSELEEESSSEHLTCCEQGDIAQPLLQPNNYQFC

[9] = biological target: Macrophage colony-stimulating factor 1 receptor (Homo sapiens) (UniProt P07333); conditions: at 1 µM
[10] = biological target: Tyrosine-protein kinase Fyn (Homo sapiens) (UniProt P06241); conditions: at 0.1 µM
Tyrosine-protein kinase Fyn (Homo sapiens), sequence (P06241 2-537 limits assumed): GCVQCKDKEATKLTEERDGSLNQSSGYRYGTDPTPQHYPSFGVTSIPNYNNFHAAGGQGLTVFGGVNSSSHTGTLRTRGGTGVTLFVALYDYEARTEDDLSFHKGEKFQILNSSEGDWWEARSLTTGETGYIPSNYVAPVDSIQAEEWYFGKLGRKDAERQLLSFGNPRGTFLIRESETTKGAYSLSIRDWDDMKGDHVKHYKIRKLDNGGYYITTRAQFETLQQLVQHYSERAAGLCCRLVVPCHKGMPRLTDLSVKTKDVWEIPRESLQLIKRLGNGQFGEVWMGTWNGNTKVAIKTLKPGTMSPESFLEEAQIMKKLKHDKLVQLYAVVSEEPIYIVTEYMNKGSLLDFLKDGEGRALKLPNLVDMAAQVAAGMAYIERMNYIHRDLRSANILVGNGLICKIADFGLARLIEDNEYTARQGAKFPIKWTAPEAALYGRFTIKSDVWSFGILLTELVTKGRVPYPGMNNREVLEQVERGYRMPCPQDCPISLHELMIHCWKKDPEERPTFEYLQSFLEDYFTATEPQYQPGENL

SMILES	inhibition [1]	inhibition [2]	inhibition [3]	inhibition [4]	inhibition [5]	inhibition [6]	inhibition [7]	inhibition [8]	inhibition [9]	inhibition [10]
COc1cccc(-n2ncc3c(N/N=C/c4ccncc4)ncnc32)c1	6.71%	2.19%	3.32%	8.59%	52.1%	9.86%	38.4%	6.17%	30.2%	26.5%
NS(=O)(=O)c1ccc(-c2ccc3c(NC(=O)C4CC4)n[nH]c3c2)cc1	3.68%	2.16%	2.23%	2.82%	8.24%	0.96%	1.51%	0.18%	1.78%	1.45%
NC(=O)c1sc(-n2cnc3cc(C(F)(F)F)ccc32)cc1OCc1ccccc1Br	10.3%	21%	69.5%	2.94%	4.97%	2.24%	4.4%	-0.7%	3.85%	2.13%
COc1cccc(COc2cc(-n3cnc4ccccc43)sc2C(N)=O)c1	8.39%	66.5%	92.2%	3.72%	-4.13%	-2.19%	4.75%	-8.31%	-1.4%	0%
COc1cc(C=NNc2ncnc3c2cnn3Cc2ccccc2)ccc1O	-0.84%	-3.5%	-2.85%	-6.4%	2.91%	0.12%	0.41%	14.5%	58.7%	6.12%
CCn1c(-c2nonc2N)nc2c(C#CC(C)(C)O)ncc(OC[C@@H]3CCCN3)c21	0.02%	-0.2%	-3.86%	4.43%	-3.96%	4.88%	33.9%	-2.54%	1.4%	0.24%
NS(=O)(=O)c1ccc(N/C=C2\C(=O)Nc3ccc4ncsc4c32)cc1	22.4%	4.2%	4.96%	40.1%	81.1%	38.2%	93.1%	29.5%	58.6%	2.85%
Cc1cc(-c2ccco2)cc(C)c1/C=C/c1cncc(-c2nn[nH]n2)c1	1.42%	1.22%	0.57%	4.5%	-2.85%	1.37%	2.25%	-0.94%	2.32%	1.3%
Fc1ccc(-c2ncn(C3CCNCC3)c2-c2ccnc(Oc3ccccc3)n2)cc1	5.18%	3.38%	3.09%	6.21%	-0.44%	-7.44%		-0.76%	3.02%	-2.88%
CCn1c(-c2nonc2N)nc2c(C#CC(C)(C)O)ncc(OCC3CCNCC3)c21	8.54%	4.55%	3.24%	9.22%	0.35%	-2.47%	34.8%	1.63%	1.19%	-4.47%
Nc1nonc1-c1nc2cnccc2n1C1CCCCC1	-2.86%	-2.48%	-0.5%	-1.57%	19.7%	4.11%	16.7%	27.4%	76.3%	2.06%
CCn1c(-c2nonc2N)nc2c(C#CC(C)(C)O)nc(O[C@@H](CN)c3ccccc3)cc21	-1.03%	0.95%	0.24%	3.8%	2.22%	58.4%	93.8%	0.67%	1.9%	3.24%
CCn1c(-c2nonc2N)nc2c(C#CCN)ncc(OCCCN)c21	-9.04%	-5.66%	-6.34%	-4.74%	7.13%	-2.4%	1.59%	-1.23%	0.9%	0.54%
COc1cc2c(cc1Nc1nc(Nc3ccsc3C(N)=O)c3cc[nH]c3n1)N(C(=O)CN(C)C)CCC2	-3.87%	86.3%	97.1%	9.22%	5.44%			55%	82.8%	2.02%
